Reference: PubChem BioAssay (NCI)
The panel holds about 83,000 compounds, 20% with a hit somewhere; the sample as a whole holds those more often.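 Note: values are percent growth. 100 is the growth of untreated cells, values between 100 and 0 indicate rising inhibition; between -100 and 0 indicates cell death.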 A number with no mark means an inactive call. Active and inactive are the calls of the source. How the source made its calls: active means growth percent below 10; inactive means the rest.

Experiments:
Experiment in all cases: NCI-60 one-dose screen, 48 h (100 = growth as untreated, 0 = no growth, -100 = all killed)
Details in all cases: 10 µM unless noted
NCI-H23 lung = system: NCI-H23 lung
NCI-H322M lung = system: NCI-H322M lung
HOP-62 NSCLC = system: HOP-62 NSCLC
NCI-H460 lung = system: NCI-H460 lung
HOP-92 NSCLC = system: HOP-92 NSCLC
NCI-H522 lung = system: NCI-H522 lung
A549/ATCC NSCLC = system: A549/ATCC NSCLC
786-0 renal = system: 786-0 renal
COLO 205 colon = system: COLO 205 colon
DU-145 prostate = system: DU-145 prostate
K-562 leukemia = system: K-562 leukemia
MALME-3M melanoma = system: MALME-3M melanoma
MDA-MB-231 breast = system: MDA-MB-231 breast
RXF 393 renal = system: RXF 393 renal
SF-268 CNS = system: SF-268 CNS
SF-295 CNS = system: SF-295 CNS
SF-539 CNS = system: SF-539 CNS
UACC-257 melanoma = system: UACC-257 melanoma
M14 melanoma = system: M14 melanoma
HCT-15 colon = system: HCT-15 colon

## C#CCn1cc(C=C2C(=O)NC(=O)NC2=O)c2cc(Cl)ccc21
NCI-H23 lung
  growth: 90.5%
NCI-H322M lung
  growth: 87.6%
HOP-62 NSCLC
  growth: 95.5%
NCI-H460 lung
  growth: 63.1%
HOP-92 NSCLC
  growth: 88.7%
NCI-H522 lung
  growth: 71.7%
A549/ATCC NSCLC
  growth: 96.1%
786-0 renal
  growth: 106%
COLO 205 colon
  growth: 123%
DU-145 prostate
  growth: 87.6%
K-562 leukemia
  growth: 82.6%
MALME-3M melanoma
  growth: 98.4%
MDA-MB-231 breast
  growth: 86.2%
RXF 393 renal
  growth: 72.3%
SF-268 CNS
  growth: 81.1%
SF-295 CNS
  growth: 92.6%
SF-539 CNS
  growth: 82.5%
UACC-257 melanoma
  growth: 94.6%
M14 melanoma
  growth: 85.1%
HCT-15 colon
  growth: 82.8%

## COC(=O)C1(C)CCC[C@]2(C)[C@H]3C[C@H]4C(C(C)C)=C[C@]3(CC[C@@H]12)[C@H]1[C@@H]4[C@@H](OCC#CCN2CCOCC2)CC[C@@H]1OCC#CCN1CCOCC1 (some centres not stated)
NCI-H23 lung
  growth: 82.6%
NCI-H322M lung
  growth: 102%
HOP-62 NSCLC
  growth: 85.3%
NCI-H460 lung
  growth: 94%
HOP-92 NSCLC
  growth: 54.9%
NCI-H522 lung
  growth: 74.4%
A549/ATCC NSCLC
  growth: 66.8%
786-0 renal
  growth: 86.1%
COLO 205 colon
  growth: 89.2%
DU-145 prostate
  growth: 95.5%
K-562 leukemia
  growth: 70.3%
MALME-3M melanoma
  growth: 79.3%
MDA-MB-231 breast
  growth: 77.2%
RXF 393 renal
  growth: 91.9%
SF-268 CNS
  growth: 83.7%
SF-295 CNS
  growth: 93.9%
SF-539 CNS
  growth: 86.2%
UACC-257 melanoma
  growth: 83.8%
M14 melanoma
  growth: 81.6%
HCT-15 colon
  growth: 85.5%

## O=S(=O)(c1ccccc1)n1cc2c(c1-c1ccccc1)CCc1sc(Nc3ccccc3)nc1-2
NCI-H23 lung
  growth: 92.8%
NCI-H322M lung
  growth: 75.6%
HOP-62 NSCLC
  growth: 112%
NCI-H460 lung
  growth: 86.6%
HOP-92 NSCLC
  growth: 86.6%
NCI-H522 lung
  growth: 77.7%
A549/ATCC NSCLC
  growth: 75.2%
786-0 renal
  growth: 89.7%
COLO 205 colon
  growth: 103%
DU-145 prostate
  growth: 90.1%
K-562 leukemia
  growth: 63.7%
MALME-3M melanoma
  growth: 105%
MDA-MB-231 breast
  growth: 79.4%
RXF 393 renal
  growth: 87%
SF-268 CNS
  growth: 86.7%
SF-539 CNS
  growth: 106%
UACC-257 melanoma
  growth: 96.5%
M14 melanoma
  growth: 87.8%
HCT-15 colon
  growth: 83.8%

## C#CCn1cc(C=C2C(=O)N(C)C(=O)N(C)C2=O)c2cc(Cl)ccc21
NCI-H23 lung
  growth: 110%
NCI-H322M lung
  growth: 102%
HOP-62 NSCLC
  growth: 107%
NCI-H460 lung
  growth: 106%
HOP-92 NSCLC
  growth: 107%
NCI-H522 lung
  growth: 88.7%
A549/ATCC NSCLC
  growth: 120%
786-0 renal
  growth: 111%
COLO 205 colon
  growth: 122%
DU-145 prostate
  growth: 112%
K-562 leukemia
  growth: 106%
MALME-3M melanoma
  growth: 97.9%
MDA-MB-231 breast
  growth: 105%
RXF 393 renal
  growth: 103%
SF-268 CNS
  growth: 96.8%
SF-295 CNS
  growth: 96.4%
SF-539 CNS
  growth: 94.5%
UACC-257 melanoma
  growth: 112%
M14 melanoma
  growth: 108%
HCT-15 colon
  growth: 111%

## CCN1C(=O)N(c2ccccc2)C2Nn3c(s/c(=C4\C(=O)N(C(C)C)c5ccccc54)c3=O)=NC21 (configuration not stated)
NCI-H23 lung
  growth: 104%
NCI-H322M lung
  growth: 108%
HOP-62 NSCLC
  growth: 98.5%
NCI-H460 lung
  growth: 108%
HOP-92 NSCLC
  growth: 113%
NCI-H522 lung
  growth: 92.1%
A549/ATCC NSCLC
  growth: 104%
786-0 renal
  growth: 101%
COLO 205 colon
  growth: 111%
DU-145 prostate
  growth: 120%
K-562 leukemia
  growth: 100%
MALME-3M melanoma
  growth: 98.7%
MDA-MB-231 breast
  growth: 99.4%
RXF 393 renal
  growth: 112%
SF-268 CNS
  growth: 98.7%
SF-295 CNS
  growth: 98.4%
SF-539 CNS
  growth: 100%
UACC-257 melanoma
  growth: 104%
M14 melanoma
  growth: 109%
HCT-15 colon
  growth: 108%

## CCOC(=O)c1cc2c(n1Cc1cccc(OC)c1)-c1oncc1CCC2
NCI-H23 lung
  growth: 36.4%
NCI-H322M lung
  growth: 74.8%
HOP-62 NSCLC
  growth: 39.9%
NCI-H460 lung
  growth: 17.9%
HOP-92 NSCLC
  growth: 67.4%
NCI-H522 lung
  growth: 14.5%
A549/ATCC NSCLC
  growth: 42.3%
786-0 renal
  growth: 51.7%
COLO 205 colon
  growth: -17.5% (active)
DU-145 prostate
  growth: 23.3%
K-562 leukemia
  growth: 10.8%
MALME-3M melanoma
  growth: -0.828% (active)
MDA-MB-231 breast
  growth: 53.9%
RXF 393 renal
  growth: 21.4%
SF-268 CNS
  growth: 38.8%
SF-295 CNS
  growth: 7.73% (active)
SF-539 CNS
  growth: 2.09% (active)
UACC-257 melanoma
  growth: 42.7%
HCT-15 colon
  growth: 29.3%

## C1=CC2(C=C1)OC21CCC2(C=CC3(C2)OC3C2CCCCC2)CC1 (configuration not stated)
NCI-H23 lung
  growth: 116%
NCI-H322M lung
  growth: 105%
HOP-62 NSCLC
  growth: 112%
NCI-H460 lung
  growth: 103%
HOP-92 NSCLC
  growth: 104%
NCI-H522 lung
  growth: 106%
A549/ATCC NSCLC
  growth: 101%
786-0 renal
  growth: 100%
COLO 205 colon
  growth: 120%
DU-145 prostate
  growth: 112%
K-562 leukemia
  growth: 113%
MALME-3M melanoma
  growth: 108%
MDA-MB-231 breast
  growth: 108%
RXF 393 renal
  growth: 119%
SF-268 CNS
  growth: 104%
SF-295 CNS
  growth: 106%
SF-539 CNS
  growth: 101%
UACC-257 melanoma
  growth: 108%
M14 melanoma
  growth: 102%
HCT-15 colon
  growth: 101%

## COC(=O)[C@H]1CCCN1C(=O)[C@H]1CCCN1C(=O)[C@H](Cc1c[nH]c2ccccc12)NC(=S)Nc1cc(C(F)(F)F)cc(C(F)(F)F)c1
NCI-H23 lung
  growth: 65.2%
NCI-H322M lung
  growth: 78.4%
HOP-62 NSCLC
  growth: 74.5%
NCI-H460 lung
  growth: 22.1%
HOP-92 NSCLC
  growth: 88.8%
NCI-H522 lung
  growth: 68.6%
A549/ATCC NSCLC
  growth: 35%
786-0 renal
  growth: 58.3%
COLO 205 colon
  growth: -34.8% (active)
DU-145 prostate
  growth: 64.6%
K-562 leukemia
  growth: 34.7%
MALME-3M melanoma
  growth: 70.5%
MDA-MB-231 breast
  growth: -38.5% (active)
RXF 393 renal
  growth: 64.8%
SF-268 CNS
  growth: 47.8%
SF-539 CNS
  growth: 74.3%
UACC-257 melanoma
  growth: 67.9%
M14 melanoma
  growth: 56%
HCT-15 colon
  growth: 70.4%
